The results in this text go back to PubChem BioAssay.

Test [1] concerns Human papillomavirus type 1a protein E7 (residues 44-93). The experiment in a line: small molecules binding HPV E7 44-93 – biochemical, small-molecule microarray, residues 44-93, 635 nm fluorescence, primary screen (AID 1108).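 Note: E7 fragment applied at 1 µg/mL in TBST for 1 h at 4 C; score combines spot fluorescence with its signal to noise ratio.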 The settings on record: fluorescence 635 nm, higher = more signal.
Test [2] in a line: hepatitis C replication reporter changes, two-sided – Huh7 cells, luciferase reporter, HCV replication inhibitor project, primary screen (AID 1109).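 Note: huh7 hepatoma cells harbouring a luciferase neomycin HCV replicon reporter; luciferase luminescence as measure of HCV replicon replication; test concentration not given here.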 The settings on record: Huh7 HCV replicon luciferase reporter, 48 h; higher = more signal.
The target in test [3] is Left-right determination factor 2 (Homo sapiens) (UniProt O00292). As to the kind of experiment: small molecules binding LEFTY2 protein – biochemical, small-molecule microarray, 635 nm fluorescence scan, primary screen (AID 1110). Particulars: higher = more signal.
Test [4] concerns the target Calmodulin-1 (Homo sapiens) (UniProt P0DP23). As to the kind of experiment: small molecules binding calmodulin-1 with EGTA – biochemical, small-molecule microarray, Cy5-labelled CALM1, profiling panel (AID 1111).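 Note: labelled calmodulin applied in Tris saline Tween buffer holding calcium plus EGTA and DTT.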 The settings on record: Cy5-CALM1 binding fluorescence, higher = more signal.
For test [5] the target is unchanged. The experiment in a line: small molecules binding Ca-loaded calmodulin-1 – biochemical, small-molecule microarray, Cy5-labelled CALM1, plus calcium, artefact control for SMM control-protein annotation, profiling panel (AID 1112).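 Note: score merges spot fluorescence with signal to noise from triplicate slides.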 The settings on record: Cy5-CALM1 binding fluorescence, higher = more signal.
Test [6] is described as follows: probe aWnt5a binding to arrayed compounds – biochemical, biotinylated probe, 635/667 nm fluorescence, primary screen (AID 1113).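 Note: score merges 667 nm fluorescence intensity with signal-to-noise per printed feature.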 The settings on record: small-molecule microarray, higher = more signal.
A short description of test [7]: probe aShh binding to arrayed compounds – biochemical, biotinylated probe, 635/667 nm fluorescence, primary screen (AID 1114).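 Note: probe is biotin-labelled aShh protein from a stem cell growth factor screen; measures binding of labelled protein to compounds printed on the slide; score merges feature fluorescence at 667 nm with signal-to-noise.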 The settings on record: small-molecule microarray, higher = more signal.
A short description of test [8]: probe aNog binding to arrayed compounds – biochemical, biotinylated probe, 635/667 nm fluorescence, primary screen (AID 1115).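 Note: probe is biotinylated aNog protein used at 0.15 µg/mL for 1 h at 4 C; z-score combines 667 nm fluorescence of each spot with its signal to noise.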 The settings on record: small-molecule microarray, higher = more signal.
The target in test [9] is Torsin-1A-interacting protein 1 (Homo sapiens) (UniProt Q5JTV8). As to the kind of experiment: compound microarray binding of lysate hLAP1 – cell lysate, small-molecule microarray, COS7 lysate, 635/667 nm fluorescence, primary screen (AID 1116). The settings on record: 635 nm fluorescence, higher = more signal.
Test [10] addresses Alpha-bungarotoxin (Bungarus multicinctus) (UniProt P60615). The experiment in a line: compounds binding labelled alpha-BTX control protein – biochemical, small-molecule microarray, Alexa647 label, 635/667 nm fluorescence, artefact control for SMM control protein annotation, profiling panel (AID 1117). Particulars: alpha-BTX-A647 binding fluorescence, higher = more signal.
In a further test the target is Albumin (Bos taurus) (UniProt P02769). The experiment in a line: compounds binding labelled BSA control protein – biochemical, small-molecule microarray, Alexa647 label, 635/667 nm fluorescence, artefact control for SMM control protein annotation, profiling panel (AID 1118).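 Note: score merges 667 nm emission intensity and signal-to-noise per printed compound spot.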 The settings on record: BSA-A647 binding, fluorescence 635 nm, higher = more signal.
A short description of test [11]: probe aXIP binding to arrayed compounds – biochemical, NeuroSMM set, 635/667 nm fluorescence, primary screen (AID 1119).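 Note: probe is the protein aXip251-270 applied at 1 µg/mL to compound-printed slides; binding of probe to printed compounds measured as 667 nm fluorescence plus signal to noise.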 Particulars: small-molecule microarray, higher = more signal, called active from +8 up or from −8 down.
Test [12] is described as follows: probe aNOTCH3 binding on compound microarray – biochemical, small-molecule microarray, 635/667 nm fluorescence, primary screen (AID 1120).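 Note: probe is a biotin-tagged antibody raised against NOTCH3 rather than NOTCH3 protein; score merges spot fluorescence near 667 nm with spot signal to noise.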 Particulars: higher = more signal.
Test [13] is described as follows: probe aNOTCH2 binding on compound microarray – biochemical, small-molecule microarray, 635/667 nm fluorescence, primary screen (AID 1121).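 Note: score merges feature fluorescence read at 667 nm with its signal to noise.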 The settings on record: higher = more signal.
Test [14] concerns the target Carbonic anhydrase 2 (Homo sapiens) (UniProt P00918). As to the kind of experiment: compounds binding carbonic anhydrase 2 – biochemical, small-molecule microarray, Alexa647-labelled CAII, profiling panel (AID 1122). Particulars: CAII-A647 binding fluorescence, higher = more signal.
Test [15] in a line: COS7 lysate on small-molecule microarray, probe aHis, 635 nm (AID 1123).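 Note: z-score combines 667nm fluorescence intensity with signal-to-noise per printed compound spot.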 The settings on record: COS7 cell lysate, fluorescence, higher = more signal.
A short description of test [16]: probe aLAP1 signal on lysate-treated microarray – cell lysate, small-molecule microarray, COS7 lysate, primary screen (AID 1124).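 Note: lysate comes from COS7 cells expressing LAP1 and is applied at 0.3 µg/mL; score merges spot fluorescence near 667 nm with signal-to-noise over triplicate slides.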 The settings on record: probe aLAP1, fluorescence, higher = more signal.
The next test has as its system Sam68 (KHDRBS1). As to the kind of experiment: compounds binding KHDRBS1 protein – biochemical, small-molecule microarray, 635 nm fluorescence, primary screen (AID 1125).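 Note: score merges 667 nm channel intensity with signal to noise over triplicate slides.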 The settings on record: higher = more signal.
Test [17] has as its system Chordin-like protein 2 (CHRDL2). As to the kind of experiment: compounds binding chordin-like 2 – biochemical, small-molecule microarray, 635 nm fluorescence, primary screen (AID 1126).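 Note: printed compound slides probed with Chrdl2 protein at 4 µg/mL for 1 h at 4 C; score merges 667 nm emission intensity with signal to noise over three replicate slides.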 Particulars: fluorescence 635 nm, higher = more signal.
For test [18], the target named is Concanavalin-A (Canavalia ensiformis) (UniProt P02866). As to the kind of experiment: compounds binding concanavalin A lectin – biochemical, small-molecule microarray, Alexa647 label, 635 nm, artefact control for SMM control protein annotation, primary screen (AID 1127).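 Note: z combines 667 nm emission intensity with signal-to-noise across three replicate slides.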 The settings on record: ConA-A647 binding fluorescence, higher = more signal.

The structures appear in SMILES notation. Active and inactive are the calls of the source.

Chain of Alpha-bungarotoxin (Bungarus multicinctus) (P60615 whole entry, looked up): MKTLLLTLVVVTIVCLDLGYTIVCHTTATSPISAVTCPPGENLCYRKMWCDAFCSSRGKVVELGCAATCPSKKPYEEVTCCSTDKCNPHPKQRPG
Chain of Concanavalin-A (Canavalia ensiformis) (P02866 whole entry, looked up): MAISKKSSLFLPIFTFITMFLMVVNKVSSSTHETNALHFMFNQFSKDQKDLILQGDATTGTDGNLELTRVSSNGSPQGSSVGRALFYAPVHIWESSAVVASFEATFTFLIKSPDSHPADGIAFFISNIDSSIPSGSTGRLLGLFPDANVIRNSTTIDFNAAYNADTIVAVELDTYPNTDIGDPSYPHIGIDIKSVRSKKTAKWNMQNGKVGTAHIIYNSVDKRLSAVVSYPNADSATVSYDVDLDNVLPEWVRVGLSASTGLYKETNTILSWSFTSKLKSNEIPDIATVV
Chain of Left-right determination factor 2 (Homo sapiens) (O00292 whole entry, looked up): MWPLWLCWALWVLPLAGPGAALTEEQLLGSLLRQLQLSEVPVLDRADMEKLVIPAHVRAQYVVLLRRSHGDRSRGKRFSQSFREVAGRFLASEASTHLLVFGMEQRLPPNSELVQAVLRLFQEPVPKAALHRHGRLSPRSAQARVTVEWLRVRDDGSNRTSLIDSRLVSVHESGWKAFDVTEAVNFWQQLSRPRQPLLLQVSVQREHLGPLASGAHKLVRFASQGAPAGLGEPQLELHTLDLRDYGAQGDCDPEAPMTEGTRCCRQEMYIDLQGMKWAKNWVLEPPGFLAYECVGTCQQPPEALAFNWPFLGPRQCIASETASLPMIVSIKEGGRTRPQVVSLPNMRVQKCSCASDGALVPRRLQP
Chain of Albumin (Bos taurus) (P02769 whole entry, looked up): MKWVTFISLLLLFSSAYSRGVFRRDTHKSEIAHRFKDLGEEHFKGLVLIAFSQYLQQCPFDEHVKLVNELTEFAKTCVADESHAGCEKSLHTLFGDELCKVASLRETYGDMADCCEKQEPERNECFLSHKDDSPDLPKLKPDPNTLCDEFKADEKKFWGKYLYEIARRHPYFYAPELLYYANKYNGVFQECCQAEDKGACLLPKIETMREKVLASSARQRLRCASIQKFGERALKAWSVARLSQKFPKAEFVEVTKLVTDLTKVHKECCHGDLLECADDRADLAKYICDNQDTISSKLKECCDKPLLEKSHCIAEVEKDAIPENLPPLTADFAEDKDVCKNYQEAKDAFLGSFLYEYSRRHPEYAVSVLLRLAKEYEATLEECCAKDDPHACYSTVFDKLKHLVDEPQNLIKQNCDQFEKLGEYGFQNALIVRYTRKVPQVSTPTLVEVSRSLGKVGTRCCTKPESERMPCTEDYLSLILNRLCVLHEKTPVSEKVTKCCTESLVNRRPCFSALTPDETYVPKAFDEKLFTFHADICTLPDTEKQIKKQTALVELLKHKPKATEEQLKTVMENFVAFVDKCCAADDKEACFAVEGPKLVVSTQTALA
Chain of Torsin-1A-interacting protein 1 (Homo sapiens) (Q5JTV8 whole entry, looked up): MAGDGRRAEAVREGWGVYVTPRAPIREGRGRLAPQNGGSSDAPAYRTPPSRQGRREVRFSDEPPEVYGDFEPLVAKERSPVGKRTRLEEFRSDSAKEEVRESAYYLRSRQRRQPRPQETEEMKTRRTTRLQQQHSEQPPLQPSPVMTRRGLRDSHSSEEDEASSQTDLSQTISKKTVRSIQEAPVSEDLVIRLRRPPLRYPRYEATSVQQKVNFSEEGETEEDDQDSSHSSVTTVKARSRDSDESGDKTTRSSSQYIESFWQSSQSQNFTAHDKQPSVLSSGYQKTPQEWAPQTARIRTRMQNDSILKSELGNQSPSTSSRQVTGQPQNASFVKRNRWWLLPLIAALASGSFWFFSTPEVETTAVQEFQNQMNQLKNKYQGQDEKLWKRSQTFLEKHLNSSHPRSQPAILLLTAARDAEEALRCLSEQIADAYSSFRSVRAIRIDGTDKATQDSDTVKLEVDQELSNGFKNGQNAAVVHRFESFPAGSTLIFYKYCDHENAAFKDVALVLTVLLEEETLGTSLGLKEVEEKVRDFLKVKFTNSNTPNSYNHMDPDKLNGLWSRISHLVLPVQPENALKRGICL

As to `CC(C)(C)N1C(=O)[C@H]2[C@H]3[C@H](O)[C@H](O)CC(=NNC(=O)OCc4ccccc4)[C@H]3CC[C@H]2C1=O`, the composite z-score in test [1] was 0.978; in test [3] it was 0.613; in test [4], -0.0736; in test [5], -0.313; in test [6] it was -0.107; in [7] it was 0.0141. Moreover, the composite z-score in [8] was 0.0516; in test [9], 0.522; in [10], 0.613; in the test with Albumin (Bos taurus) it was -0.316; in test [12], -0.0071; in test [13], -0.075. Also, the composite z-score in test [14] is 0.158; in [15], 0.447; in [16], -0.0026; with Sam68 (KHDRBS1), 1.1; in test [17] it was 0.303; in test [18], 0.275. In test [2], this compound came in with a z-score of -1.9. Moreover, the composite Z-score in test [11] is 0.175 (inactive).

Consider `CO[C@@H]1COC(=O)CC=C[C@H](C)[C@H](OC)COC(=O)[C@@H]2CCCN2C(=O)CC=C[C@H]1C`, for which the composite z-score is -0.496 in test [1]; 1.31 in test [3]; -0.86 in test [4]; -1.38 in [5]; -0.113 in test [6]; 0.0328 in [7]. Also, the composite z-score was -0.195 in test [8]; -0.041 in [9]; -0.324 in test [10]; -0.568 in the test with Albumin (Bos taurus); -0.116 in [12]; -0.154 in [13]. The composite z-score in [14] was -0.623; in test [15], -0.301; in test [16], 0.569; with Sam68 (KHDRBS1), 0.442; in test [17], 1.44; in test [18], -0.371. The compound also displayed a z-score in test [2] of -0.733. The composite Z-score in test [11] was 0.598 (inactive).

Take `CC(CCN1CCCCc2nc(C)c(C)cc21)=NO[C@H](C)c1cn([C@@H]2COC[C@H]2O)nn1`: the composite z-score was 0.421 in [1]; 1.35 in [3]; -0.197 in [4]; -0.835 in test [5]; -0.222 in test [6]; -0.112 in test [7]. Moreover, the composite z-score in test [8] is -0.158; in [9], 0.337; in test [10], 1.3; with Albumin (Bos taurus), 0.43; in test [12], 0.156; in [13], 0.0097. For the same compound, the composite z-score in test [14] was 0.616; in [15], 0.298; in test [16], 0.0986; with Sam68 (KHDRBS1), 1.2; in test [17] it was 1.49; in test [18], 0.685. In addition, in test [2], the z-score is -0.219. In test [11], the composite Z-score was -1.61 (inactive).

For `COC(=O)CC=C[C@@H](C)[C@@H](C=NOC(C)CN1CCCCc2nc(C)c(C)cc21)OC` (stereo not given in full), the composite z-score was 1.04 in test [1]; 1.11 in test [3]; -0.452 in [4]; -1.05 in test [5]; -0.1 in [6]; -0.138 in test [7]. Moreover, the composite z-score in test [8] was -0.619; in [9], 0.449; in [10], 0.143; with Albumin (Bos taurus), 0.276; in test [12], 0.227; in test [13] it was -0.0439. The composite z-score was 0.301 in test [14]; 0.043 in [15]; -0.0856 in test [16]; 1.28 in the test on Sam68 (KHDRBS1); 1.29 in [17]; 0.235 in test [18]. In test [2], this compound displayed a z-score of -1.23. The composite Z-score in [11] is -0.472 (inactive).

`CC(C)(C)N1C(=O)[C@H]2[C@H]3[C@H](O)[C@H](O)CC(=NNC(=O)OCc4ccccc4)[C@@H]3CC[C@H]2C1=O`: the composite z-score was 0.594 in test [1]; 0.432 in test [3]; -0.213 in test [4]; -0.412 in test [5]; -0.0721 in [6]; -0.399 in [7]. Moreover, the composite z-score in test [8] is -0.137; in test [9], 0.505; in test [10] it was 0.162; with Albumin (Bos taurus) it was 0.303; in test [12], 0.073; in [13], -0.0515. Besides, the composite z-score in [14] turned out to be 0.0243; in test [15] it was 0.728; in test [16], 0.3; in the test on Sam68 (KHDRBS1), 0.692; in [17] it was 0.397; in [18], 0.87. Besides, the z-score in test [2] worked out at 0.508. Further, the composite Z-score in [11] was -0.151 (inactive).

For the compound `O=C1[C@H]2[C@H]3[C@H](O)[C@H](O)CC(=NO[C@@H]4O[C@H](CO)[C@@H](O)[C@H](O)[C@H]4O)[C@H]3CC[C@H]2C(=O)N1c1ccc(F)cc1F`, the composite z-score in test [1] is 0.491; in [3] it was 0.382; in test [4], -0.466; in test [5], -1.2; in [6], -0.0088; in test [7], 0.178. For the same compound, the composite z-score in [8] is -0.273; in test [9] it was -0.267; in [10], 0.184; with Albumin (Bos taurus), -0.168; in test [12], 0.196; in test [13], -0.177. In addition, the composite z-score in test [14] was -0.556; in [15], -0.258; in [16], 0.0482; with Sam68 (KHDRBS1), 1.07; in [17], -0.819; in test [18], -1.06. Moreover, the z-score in [2] came to 0.29. For the same compound, in test [11], the composite Z-score is -0.463 (inactive).
